# Test results published in PubChem BioAssay (NCI).
# Compounds without any hit were thinned out: in the full panel of roughly 79,000, 15% have a hit. A number with no mark means an inactive call. Activity calls are given as the source filed them. No stated cut-off is given here; in the data, active means growth inhibition above about 70%; inactive means the rest.
# Key:
# [1] = NCI Yeast Anticancer Drug Screen. Data for the rad50 strain (AID 155);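 further: 0% = growth of vehicle-only cultures of the same strain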; details: S. cerevisiae rad50 strain growth inhibition; at 50.0 µM; stronger effect = higher value
# Method in brief: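 Cells are treated with compound, grown, and their growth is then scored against vehicle-only cultures of the same repair-deficient yeast strain.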
# [2] = NCI Yeast Anticancer Drug Screen. Data for the mec2-1 strain (AID 157); details: S. cerevisiae mec2-1 strain, at 50.0 µM, stronger effect = higher value
# Method in brief: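 Mutant yeast (mec2-1) grown with compound; growth inhibition relative to vehicle control reported.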
# [3] = NCI Yeast Anticancer Drug Screen. Data for the sgs1 mgt1 strain (AID 161);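 further: 0% = growth of cultures given vehicle only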; details: S. cerevisiae sgs1 mgt1 strain, at 50.0 µM, stronger effect = higher value
# Method in brief: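 Yeast cells carrying a defined DNA-repair defect were exposed to test compounds. Growth inhibition was measured relative to vehicle-treated controls.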
# [4] = NCI Yeast Anticancer Drug Screen. Data for the cln2 rad14 strain (AID 165);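 further: 0% = growth equal to vehicle treated cultures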; details: S. cerevisiae cln2 rad14 strain, at 50.0 µM, stronger effect = higher value
# Method in brief: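 Readout is yeast growth inhibition versus vehicle-treated controls, using a strain with cln2 and rad14 alterations exposed to compound.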
# [5] = NCI Yeast Anticancer Drug Screen. Data for the bub3 strain (AID 167); details: S. cerevisiae bub3 mutant strain, at 50.0 µM, stronger effect = higher value
# Method in brief: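 Part of a panel of yeast mutants defective in DNA damage repair or cell cycle regulation. Each strain is grown with compound, and inhibition is calculated relative to solvent-treated cultures.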
# [6] = NCI Yeast Anticancer Drug Screen. Data for the mlh1 rad18 strain (AID 175); details: S. cerevisiae mlh1 rad18 strain growth inhibition; at 50.0 µM; stronger effect = higher value
# Method in brief: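 Genetically defined yeast (DNA repair-deficient) exposed to compounds; growth inhibition determined relative to vehicle.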
SMILES,growth inhibition [1],growth inhibition [2],growth inhibition [3],growth inhibition [4],growth inhibition [5],growth inhibition [6]
O=C1C=CC(=NN=c2c3ccccc3oc3ccccc23)C=C1,-11.3%,-3.35%,4%,-20.9%,12.7%,0.1%
O=C1c2ccccc2C(=O)C1(O)c1c[nH]c2ccccc12,-1.55%,12.1%,4.25%,6.85%,-18%,23.6%
COc1ccc2ccccc2c1C(=O)/C=C/c1ccccc1,35%,33.6%,38.9%,47.8%,58.8%,39.4%
O=C(c1ccccc1)N1CCOCC1,9.75%,-2.5%,-3.25%,12.3%,-0.75%,13.2%
CC(=O)NNc1nc(C)c(C(/C=C/c2ccc(Cl)cc2)=N/NC(=S)NN)s1,34.1%,20.4%,45%,15.8%,11.8%,9.75%
O=c1nc(/C=C/c2ccccc2Cl)cc2n1CCN2CCO,-17.4%,-10.7%,-4.2%,4.1%,-3.1%,-10.2%
COc1cc(/C=N/NC(N)=S)cc(OC)c1,-4.1%,-11.2%,-15.1%,-35.9%,-17.6%,-11.8%
COc1ccc(/C=N/NC(=O)c2cnc3[nH]c(=O)n(C)c(=O)c3c2)cc1,10.7%,10.3%,30.6%,5.45%,11.2%,22.4%
Oc1ccccc1C=Nc1ccc(Cl)cn1,17.2%,15.2%,16.2%,21.6%,18.9%,20.8%
CCOC(=O)CCCCC(N)=O,-4.3%,-7.6%,-15.7%,1.15%,11.4%,2.7%
S=c1nc[nH][nH]1,21.5%,-3.7%,15.6%,-8.65%,1.4%,21.6%
O=C(CC(O)(C(F)(F)F)C(F)(F)F)C(CCCl)C(O)(C(F)(F)F)C(F)(F)F (stereo not drawn),17.6%,18.9%,41.6%,21.4%,8.05%,38.8%
c1ccc(Nc2nnc(-c3nsc4ccccc34)o2)cc1,-34.5%,-40.9%,-42.8%,-1.4%,-31.9%,-35.9%
COc1ccc(Oc2nc(=O)n3ccccc3n2)cc1,-13.4%,0.65%,-14.6%,-12.6%,9.45%,-20.7%
COc1ccc(CC2(C(=O)O)NCCc3cc(O)c(OC)cc32)cc1O (stereo not drawn),16.7%,-3.25%,-13.7%,4.15%,-0.5%,-5.5%
CC(=O)OCC1OC(c2ccccc2)C/C(=N/O)C1OC(C)=O (stereo not drawn),90.8% (active),98.5% (active),97.8% (active),96.8% (active),87.8% (active),97.7% (active)
O=C(O)/C=C/SCc1ccccc1,10.2%,-13.2%,0.8%,-4.3%,1.4%,-3.05%
C/C=N\C(N)=S,1.45%,-1.3%,4.8%,9.05%,9.8%,1%
C1CCC(CN2CCN(CC3CCCCO3)CC2)OC1 (stereo not drawn),-2.4%,-11.5%,-1.05%,-41.8%,0.25%,3.05%
CCCCC(=O)OCC(=O)[C@]1(O)Cc2c(O)c3c(c(O)c2[C@@H](OC2CC(NC(=O)C(F)(F)F)C(O)C(C)O2)C1)C(=O)c1c(OC)cccc1C3=O (stereo partly drawn),19.5%,21.3%,29.9%,4.9%,53%,30.8%
COc1nc(C(=O)O)c(Cl)c(OC)c1Cl,-34.6%,-21.8%,-40.5%,-4.95%,-39.6%,-35%
CC(=O)NC1C(O)OC(COCc2ccccc2)C(OCc2ccccc2)C1OCc1ccccc1 (stereo not drawn),6.9%,-1.8%,-10.4%,7.25%,-5.35%,-15.1%

SMILES,growth inhibition [1],growth inhibition [2],growth inhibition [3],growth inhibition [4],growth inhibition [5],growth inhibition [6]
Cn1c(N)c(NC(=O)CC#N)c(=O)n(C)c1=O,20.9%,2.7%,27.3%,21%,-9.85%,21.1%
O=C1C=CC(=NCl)C=C1,-18.6%,-24.9%,4.35%,-21.9%,1.15%,10.6%
CCCCC(=O)CCCC,3.55%,-14%,-5.1%,-3.3%,-4.95%,4.35%
CCC(CC)C(=O)NC(O)C(Cl)(Cl)C(C)Cl (stereo not drawn),3.8%,27.1%,0.55%,20.3%,6.65%,14.6%
Nc1ncnc2c1ncn2-c1ccc(N(CCO)CCO)cc1,5.5%,-12.3%,-1.15%,-30.2%,-9.45%,8.35%
O=C(O)CCNC(=O)c1ccccc1O,-41.5%,-8.5%,-17.1%,-53.8%,-18.1%,-56.8%
COc1ccc(/C=C/C(=O)c2c(-c3ccccc3)nn(C)c(=O)c2N2CCCCC2)cc1,7.8%,-8.5%,-10.8%,26.5%,7.05%,1.7%
Cc1cc(=O)c2c(F)ccc(F)c2[nH]1,0%,4.5%,13.9%,-36.4%,-7.85%,12.7%
CNc1ccc(Cl)cc1C(N)=O,2.8%,6.9%,28.7%,-3.25%,7.05%,19.9%
O=S(=O)(O)c1ccc(-c2nc3ccccc3[nH]2)cc1,1.6%,8.5%,4.65%,6%,28.2%,-18.9%
O=[N+]([O-])c1cccc2nc3ccccc3c(NCCc3ccccn3)c12,13.3%,-19.9%,20.6%,-32.4%,-17.1%,13.8%
CCCCCN(CCCCC)C(=O)C(C)Br (stereo not drawn),-3.6%,-12.9%,12.8%,-12.9%,44.9%,3.1%
O=C(NCCCOc1ccc(Cl)c(Cl)c1)NCCc1ccc(Cl)c(Cl)c1,6.65%,4.7%,-3.95%,-8.9%,0.95%,15.4%
CN(c1ccccc1)S(=O)(=O)c1ccc(Cl)cc1,38%,19.1%,32.1%,11.4%,43.2%,25.9%
CC(C)=C1CCC(CN2CCOCC2)C1=O (stereo not drawn),25.2%,16.4%,23.1%,19.6%,-2.6%,87% (active)
COc1c2ccoc2c(OC)c2oc(=O)ccc12,13.3%,-23.6%,11.7%,17.2%,-4%,-2.45%
NC(N)=NS(=O)(=O)c1ccc(N2C(=O)CC3(CCCC3)C2=O)cc1,10.8%,-2.25%,-16.8%,17.6%,13.4%,6.75%
NCCCOC12CC3CC(CC(C3)C1)C2,6.1%,-4.05%,38.8%,-50.4%,7.6%,15.8%
NC(=O)O/N=C/c1ccc(Cl)cc1,2.8%,-16.8%,-13.1%,10.3%,17.1%,9.8%
CN(C)c1ccc(-c2c3ccc(Cl)cc3nc3ccc(Br)cc23)cc1,-1.3%,-1.9%,-18.1%,-4.3%,-1%,-8.9%
CC1=CC(=O)C(C(C)C)=CC1=O,-9.55%,7.25%,-4.25%,22.6%,4.7%,0.5%
